KCNH2 WT inh: inhibitors of human wildtype KCNH2 potassium channel; Q12809; U2OS, BacMam KCNH2, thallium flux FluxOr; hits give low values; activity change, % at 1.84 µM; 340,000 compounds, 0.37% hits;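 active = maximum activity change below -70%; inconclusive = maximum activity change between -70% and -50%; inactive = maximum activity change above -50%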; also: % is scaled to controls: 0 for no effect and ±100 for the full control effect
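U2OS cells were transduced with wild-type KCNH2 virus (2.03 x 10^8 / mL) for 4 h at room temperature, then cultured overnight at 37 C. Thallium flux was read with FluxOr dye. Rate constants were normalized to DMSO controls.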
Glioma ERSR ind: inducers of ER stress response in human glioma cells; U87-MG GRP78 promoter luciferase reporter, 16 h; Potency, µM, for the others: at the top dose activation, actives largely listed as activators; 420,000 compounds, 0.02% hits; AID 602332; also: potency is read from the fitted curve at half-maximal effect; series mostly up to about 76 µM; % of control where 0% means no effect; nearly all actives have a fitted effect of over 35% in size
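ERSR induction read as luciferase luminescence (Bright-Glo, 10 min at room temperature) in stably transfected human U87-MG glioma cells exposed to compounds for 16 h, using GRP78 as sensor.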
RXFP1 agonist: activates the human relaxin receptor RXFP1 | HEK293T-RXFP1 cAMP TR-FRET, 30 min; response scale: percent of porcine relaxin response, buffer zero | Potency, µM (top dose mostly 57.5 µM), for inactives: top-dose activation, actives largely listed as activators | 370,000 compounds, 0.3% hits; also: potency is read from the fitted curve at half-maximal effect; % is scaled to controls: 0 for no effect and ±100 for the full control effect; nearly all actives have a fitted effect of over 60% in size
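Agonist response is measured as cAMP accumulation in an RXFP1-transfected HEK293T line under PDE4 inhibition. Values are scaled between buffer-only and 29 nM porcine relaxin, and EC50s come from standard Hill equation fits.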
PTHR1 ag: agonists of human PTHR1 parathyroid hormone receptor. Q03431. HEK293 GP2 PTHR1 cells, GloSensor cAMP luminescence, 1 h. Potency, µM (series often up to 115 µM), inactives show top-dose activation, actives largely listed as activators. 410,000 compounds, 0.075% hits; also: potency is read from the fitted curve at half-maximal effect; nearly all actives have a fitted effect of over 55% in size
Target sequence (Q03431 whole entry, looked up): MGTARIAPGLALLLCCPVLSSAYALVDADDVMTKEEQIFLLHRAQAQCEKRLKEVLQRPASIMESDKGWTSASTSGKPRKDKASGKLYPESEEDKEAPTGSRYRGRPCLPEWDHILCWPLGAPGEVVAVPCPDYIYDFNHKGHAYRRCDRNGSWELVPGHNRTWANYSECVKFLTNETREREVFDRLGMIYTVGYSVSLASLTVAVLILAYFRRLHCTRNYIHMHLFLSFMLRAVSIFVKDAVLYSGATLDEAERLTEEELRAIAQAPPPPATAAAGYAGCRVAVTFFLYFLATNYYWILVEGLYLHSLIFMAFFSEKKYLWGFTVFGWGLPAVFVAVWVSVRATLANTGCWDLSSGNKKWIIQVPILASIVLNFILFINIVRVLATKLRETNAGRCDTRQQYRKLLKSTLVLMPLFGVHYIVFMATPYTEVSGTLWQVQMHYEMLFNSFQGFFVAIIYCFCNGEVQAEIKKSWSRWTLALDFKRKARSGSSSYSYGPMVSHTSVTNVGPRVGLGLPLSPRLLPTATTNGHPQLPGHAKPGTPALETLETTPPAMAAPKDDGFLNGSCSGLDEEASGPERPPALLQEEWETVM
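HEK-293-derived GP2 cells expressing PTHR1 and a GloSensor cAMP reporter, 3,000/well, plated overnight, given luciferin plus IBMX (each 0.5 mM as added) for 1 h at 37 °C, then compound for 1 h at 37 °C. Luminescence was read after 15 min at room temperature.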
RXFP1 antagonist: blocks the human relaxin receptor RXFP1; Q9HBX9; HEK293-RXFP1, relaxin-stimulated cAMP HTRF, 30 min; hits give low values; activity change, negative = inhibition, % at 57.5 µM; 350,000 compounds, 0.59% hits; AID 1259400;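 active = activity change of -60% or lower, but not beyond a set lower limit; inconclusive = change between -60% and -40%, or beyond the set limit; inactive = change above -40%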; also: % is scaled to controls: 0 for no effect and ±100 for the full control effect
KCNH2 3.1 inh: inhibitors of human KCNH2 3.1 potassium channel isoform | U2OS KCNH2 3.1, thallium flux FluxOr; hits give low values | activity change, % (tested at about 1.8 µM) | 340,000 compounds, 0.95% hits | AID 720553;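 active = maximum activity change below -70%; inconclusive = maximum activity change from -70% to -50%; inactive = maximum activity change above -50%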;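 also: thallium influx rate constant from kinetic fluorescence after stimulation buffer; % is scaled to controls: 0 for no effect and ±100 for the full control effect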
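Thallium flux via FluxOr fluorescence (Red40 quencher, 45 min loading) in U2OS cells virally expressing the KCNH2 3.1 isoform (1.77 x 10^8 /mL virus, overnight at 37 C). Rate constants from 2-min kinetic reads post-stimulation, normalised to positive and negative controls.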
Active calls of the source: *; i = inactive; ? = inconclusive; nt = not tested or not shown; [ ] = remark or other dose. Most compounds without a hit are left out; they make up all but 1.4% or so of the library. Unless noted, calls follow the shape of the dose curve; as a rule, active = well fitted curve in the direction sought with a large enough effect; inconclusive = small, poorly fitted or top-dose-only effect, or another doubt; inactive = no such curve, though single readings can be large; an effect the other way counts as inactive or inconclusive.

SMILES	KCNH2 WT inh	Glioma ERSR ind	RXFP1 agonist	PTHR1 ag	RXFP1 antagonist	KCNH2 3.1 inh
CC(=NNc1ccccc1)C(C)=NNc1ccccc1	43.0	-3.6%	nt	-48.2%	-6.3	-71.0*
CCOC(=O)C1=CCN(S(=O)(=O)c2cccc(Cl)c2)C1c1ccccc1 (stereo unspecified)	nt	-2.3%	nt	-3.0%	nt	nt
O=C(NCC(c1cccs1)N1CCOCC1)c1cc(=O)[nH]c2ccccc12 (stereo unspecified)	-1.1	2.7%	0.6%	i	-77.1*	-9.9
Cc1c(C(=O)NCCSCc2ccccc2)cccc1[N+](=O)[O-]	4.2	-0.1%	-0.5%	11.0%	0.0	-76.8*
CC(C)(C)c1csc(NNC(=O)c2ccc(Cl)cc2)n1	3.5	2.1%	-0.2%	-19.8%	-95.2*	-0.1
CN(C)CCNC(=O)/C(=C/c1ccc(-c2ccc(Cl)cc2Cl)o1)NC(=O)c1ccccc1	-0.7	-13.5%	-0.9%	i	-69.8*	?
COc1ccc(-c2cc(OC(=O)c3ccccc3)c3c(C)oc(C)c3c(=O)c2)cc1OC	nt	-3.5%	-0.5%	-4.3%	-4.7	nt
CCOC(=O)NC(=O)CSc1nc2ccc(C)cc2[nH]1	1.9	-2.9%	1.0%	i	10.7	-115.6*
O=c1c2ccccc2cnn1Cc1n[nH]c(=S)n1-c1cc(Cl)cc(Cl)c1	-1.6	-4.8%	15.5%	-6.2%	?	0.8
CN(CCOc1ccc(Br)cc1)CC(O)COc1ccc(C#N)cc1 (stereo unspecified)	-113.0*	-6.6%	-0.6%	-73.6%	-15.8	-119.6*
COc1ccc(NC(=O)CN(C)CC(=O)N(C)C2(C#N)CCC(C)CC2)cc1 (stereo unspecified)	-2.8	-1.7%	-0.2%	13.4%	-1.6	-2.2
CN1CCN(c2ccc(C(=O)c3ccc(Br)cc3)cc2[N+](=O)[O-])CC1	-20.1	0.9%	3.3%	-28.0%	-22.5	-81.3*
COc1ccc(NC(=O)c2ccc3[nH]c(=O)c(=O)[nH]c3c2)c(OC)c1	8.0	0.5%	5.1%	-22.4%	-27.5	1.2
Cc1cccc(CS(=O)(=O)c2ncc(Cl)c(C(=O)Nc3c(C)cccc3C)n2)c1	1.1	-16.7%	1.1%	-22.8%	-96.2*	-17.8
O=C(COC(=O)c1ccccc1C(=O)c1ccc(Cl)cc1)NCCc1ccccc1	-10.2	-5.8%	-0.3%	-22.6%	-14.8	-72.3*
O=C(O)COCC(=O)Nc1ccc(Oc2ncnc3cc(Cl)ccc23)nc1	2.5	3.6%	-2.1%	i	3.9	8.8
O=C(CN1C(=O)COc2ccc(S(=O)(=O)N3CCCC3)cc21)Nc1cccc(F)c1	12.3	-2.8%	-1.1%	i	5.4	-115.6*
COCCN(C(=O)CSc1ncn[nH]1)c1c(N)n(Cc2ccccc2)c(=O)[nH]c1=O	2.5	-6.3%	0.0%	i	8.6	13.6
O=c1oc2ccccc2c(NC2CCCCC2)c1NS(=O)(=O)c1ccc(F)c(Cl)c1	-11.6	-8.6%	0.7%	i	-63.1*	-31.5
COCCCn1c(SCC(=O)OC2CCCCC2)nnc1-c1ccco1	-13.3	0.8%	0.0%	i	4.6	4.9
O=S(=O)(Nc1ccc2c(c1)CCC2)c1cccs1	-1.2	6.8%	0.5%	-4.1%	5.5	-2.3
N/C(=N\N=C\c1ccc(Cl)cc1)N/N=C/c1ccc(Cl)cc1	nt	-5.2%	nt	nt	-32.3	nt
CCC(=O)N1CC2(CC(c3cccc(NC(=O)COc4ccc(Cl)cc4)c3)=NO2)C[C@@H]1C(N)=O (stereo partly specified)	nt	nt	9.8%	nt	nt	nt
CCc1cc2cc(C)cc(C)c2[nH]c1=S	-1.0	-0.4%	7.4%	-3.6%	-0.2	-95.9*
Cc1ccc(C(=O)N(Cc2ccco2)Cc2sccc2C)cc1	nt	-2.9%	-0.2%	i	-98.2*	nt
SMILES	KCNH2 WT inh	Glioma ERSR ind	RXFP1 agonist	PTHR1 ag	RXFP1 antagonist	KCNH2 3.1 inh
O=C(Nc1ccc(N2CCN(C(=O)c3ccccc3)CC2)c(Cl)c1)c1ccc(Br)o1	-11.7	-5.5%	-0.4%	-51.6%[57.5 µM]	-12.5	-101.8*
CCCCCC(=O)Nc1cccc(C2=NOC3(C2)C[C@H](C(N)=O)N(C(=O)CCCCC)C3)c1 (stereo partly specified)	-8.0	-4.4%	0.0%	-17.7%	nt	-20.8
Cc1nn2c(=O)cc(COC(=O)c3cccc(NC(=O)COc4ccccc4C)c3)nc2s1	nt	-9.5%	-0.3%	-36.1%	-8.0	nt
CCOC(=O)c1cc2c(ccn2C)n1Cc1ccccc1Cl	nt	-2.8%	0.9%	-15.3%	-9.8	-88.6*
O=C1CCN(CCc2ccccc2)CCN1[C@H](CO)c1ccccc1	-4.9	-3.8%	-2.4%	i	nt	3.7
C[C@H](CO)N1C[C@H](C)[C@@H](CN(C)Cc2ccc(F)cc2)Oc2ncc(Br)cc2C1=O	-10.1	-0.4%	nt	-23.9%	-14.6	-11.9
CN(C)S(=O)(=O)c1ccc(N2CCCC2)c(C(=O)NCC(=O)Nc2ccc(F)c(F)c2)c1	1.8	-4.1%	-1.4%	i	-0.4	-8.2
O=C(NCC1CCCO1)C(=O)N/N=C/c1ccc(O)c(Cl)c1 (stereo unspecified)	-225.2*	-2.8%	5.4%	-6.0%	-15.1	-38.1
Cc1ccc(C)n1-c1ccc(C(=O)NCc2ccncc2)cc1	nt	-2.1%	0.5%	-30.5%	4.0	2.0
N#CCCN1CCN(Cc2cc(-c3ccccc3)ccc2O)CC1	16.4	2.4%	-0.6%	15.8µM*	22.6	-29.0
CCOc1ccc(S(=O)(=O)Nc2c(C)n(C)n(-c3ccccc3)c2=O)cc1	-197.2*	1.7%	-0.1%	-4.9%	3.3	16.7
COc1cc(CN2CCC3(CC2)c2ccccc2[C@@H](NC(=O)c2ccccc2OC)[C@@H]3O)ccc1F	nt	-2.2%	nt	nt	nt	nt
Cc1ccc(C(=O)C(c2ccccc2)N2Cc3ccccc3C2=N)cc1 (stereo unspecified)	-4.6	-2.5%	2.5%	-42.9%	-6.3	-72.9*
CC(C)C[C@@H](CN(C)N=O)N(C[C@H](Cc1ccccc1)N(CCc1ccccc1)N=O)N=O	1.9	1.2%	-0.7%	i	nt	-3.4
O=C(N/N=C/C(Br)=C/c1ccccc1)c1cc(-c2ccco2)[nH]n1	-1.3	-10.0%	-0.3%	-20.3%	-80.6*	-20.0
CCN1CCN(CCCNC(=O)Cn2c(-c3cccs3)cc3cc(Cl)ccc32)CC1	nt	-0.8%	3.0%	-20.1%	-69.0*	nt
O=C(COC(=O)COc1ccc(Br)cc1)NC1CCCCCC1	-2.6	-2.8%	-1.0%	i	-2.5	-0.2
